Experiment [1] is described as follows: TOX21_p53_BLA_p2_viability: Viability Assessment in the Tox21 HCT-116 p53 Agonism Beta-lactamase Assay, Phase 2 (AID 2283591).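 Further: actives lower the ATP signal meaning cytotoxicity.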 The procedure, abridged: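 HCT116 p53-bla cells, 4000/well, dosed after 5 h plating (217-fold dilution of DMSO stocks) and incubated 16 h at 37C. Viability taken as cellular ATP by CellTiter-Glo luminescence after 30 min RT; signal loss marks cytotoxicity.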

The target in experiment [2] is Cellular tumor antigen p53 (Homo sapiens) (UniProt P04637). Put plainly: TOX21_p53_BLA_p3_ratio: Tox21 HCT-116 p53 Agonism Beta-lactamase Assay, Ratio, Phase 3 (AID 2283596). In a few lines: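 Cells were seeded at 4000/well, rested 5 h at 37C, then dosed with DMSO compound solutions (217-fold dilution) for 16 h. CCF4-AM substrate was loaded for 2 h at room temperature, and the 460/530 nm emission ratio was fitted for gain of signal versus DMSO.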

Experiment [3] shares this target. Nature of the experiment: TOX21_p53_BLA_p5_ratio: Tox21 HCT-116 p53 Agonism Beta-lactamase Assay, Ratio, Phase 5 (AID 2283599). In a few lines:
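HCT-116 p53-bla cells (4000/well) plated 5 h, dosed with compound (217-fold DMSO dilution) for 16 h at 37 C; CCF4-AM substrate 2 h at room temperature. Activity is the 460/530 nm emission ratio (405 nm excitation), fitted in gain-of-signal direction versus DMSO.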

The nature of experiment [4]: TOX21_p53_BLA_p5_viability: Viability Assessment in the Tox21 HCT-116 p53 Agonism Beta-lactamase Assay, Phase 5 (AID 2283600). In a few lines: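 ATP luminescence (CellTiter-Glo, 30 min, RT) served as the viability read-out, with loss of signal indicating cytotoxicity. Compounds in DMSO were pinned at a 217-fold dilution onto 4000 cells/well and incubated 16 h, 37C.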

For experiment [5], the target named is Cellular tumor antigen p53 (Homo sapiens) (UniProt P04637). Put plainly: TOX21_p53_BLA_p4_ratio: Tox21 HCT-116 p53 Agonism Beta-lactamase Assay, Ratio, Phase 4 (AID 2283601). In a few lines: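 HCT-116 p53 beta-lactamase reporter cells (4000/well) preincubated 5 h, then compound (217-fold dilution of DMSO stock) for 16 h at 37C. CCF4-AM substrate added 2 h at room temperature; 460/530 nm emission ratio fitted upward versus DMSO.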

Experiment [6] is described as follows: TOX21_p53_BLA_p4_viability: Viability Assessment in the Tox21 HCT-116 p53 Agonism Beta-lactamase Assay, Phase 4 (AID 2283597).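 Further: hits lower the luminescence signal meaning cytotoxicity.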 The procedure, abridged: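 ATP content by CellTiter-Glo luminescence, 30 min RT, read after the beta-lactamase ratio step. Cells: HCT116, 4000/well, compound added after 5 h, exposure 16 h at 37C. Signal loss = reduced viability.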

Experiment [7] concerns the target Cellular tumor antigen p53 (Homo sapiens) (UniProt P04637). Put plainly: TOX21_p53_BLA_p2_ratio: Tox21 HCT-116 p53 Agonism Beta-lactamase Assay, Ratio, Phase 2 (AID 2283592). The procedure, abridged: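 Readout: blue/green (460/530 nm) FRET emission ratio after 2 h CCF4-AM loading at room temperature, excitation 405 nm. HCT116 p53 bla cells, 16 h compound exposure at 37C, 5% CO2; agonist direction fitted against DMSO baseline.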

The nature of experiment [8]: TOX21_p53_BLA_p3_viability: Viability Assessment in the Tox21 HCT-116 p53 Agonism Beta-lactamase Assay, Phase 3 (AID 2283593).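 Further: cells exposed to compound for 16 h before reading.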 In a few lines: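 HCT116 cells, 4000/well, dosed 5 h after plating by pin transfer (217-fold dilution from DMSO stock) and incubated 16 h at 37C, 5% CO2. Viability read as ATP luminescence with CellTiter-Glo after 30 min at room temperature.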

Experiment [9] in a line: UKN5_HCS_SBAD2_cell_viability: Viability Assessment in the University of Konstanz (UKN) Leist Lab Neurite Outgrowth Assay in human iPSC-derived immature Dorsal Root Ganglia Neurons (UKN5) (AID 2284056; active means hit-call score of the fitted dose curve at least 0.9, where 1 is the maximum; inactive means score below 0.9). The procedure, abridged:
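iPSC-derived immature peripheral neurons (SBAD2) seeded on Matrigel with CHIR99021, SU5402 and DAPT, dosed 1 h later for 24 h. Viability from Hoechst H-33342 and calcein-AM live staining, high-content imaging; bidirectional fit versus DMSO.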

Experiment [10] can be described thus: UKN5_HCS_SBAD2_neurite_outgrowth: University of Konstanz (UKN) Leist Lab Neurite Outgrowth Assay in human iPSC-derived immature Dorsal Root Ganglia Neurons (UKN5) (AID 2284070; active means hit-call score of the fitted dose curve at least 0.9, where 1 is the maximum; inactive means score below 0.9). Particulars: actives raise or lower the signal. The procedure, abridged: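 Cryopreserved SBAD2 peripheral neurons were seeded at 100.000 cells/cm2 in N2-S/KSR medium containing CHIR99021, SU5402 and DAPT, then exposed to compounds for 24 h. Neurite area from calcein-AM high-content imaging was fitted bidirectionally against DMSO.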

Experiment [11] is described as follows: UKN2_HCS_IMR90_neural_migration: University of Konstanz (UKN) Leist Lab Neural Crest Cell Migration Assay in human induced IMR90 Pluripotent Stem Cells (UKN2) (AID 2284204; active means hit-call score of the fitted dose curve at least 0.9, where 1 is the maximum; inactive means score below 0.9). As to conditions: actives raise or lower the signal. The procedure, abridged:
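Stopper-exclusion migration (cMINC), human iPSC-derived neural crest cells; N2-S + EGF/FGF; compound added 24 h post-stopper removal, 24 h exposure. Readout: calcein-AM/Hoechst 30 min, HCS fluorescence imaging; bidirectional fitting, DMSO baseline.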

Experiment [12] in a line: UKN4_HCS_LUHMES_neurite_outgrowth: University of Konstanz (UKN) Leist Lab Neurite Outgrowth Assay in human LUHMES cells (UKN4) (AID 2284206; active means hit-call score of the fitted dose curve at least 0.9, where 1 is the maximum; inactive means score below 0.9). As to conditions: actives raise or lower the signal. The procedure, abridged:
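Read-out: calcein-AM neurite area by high-content fluorescence imaging, with Hoechst H-33342 viability counterstain, after 24 h chemical exposure of day-2 differentiated LUHMES cells. Activity fitted bidirectionally against DMSO baseline.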

Experiment [13] is described as follows: UKN4_HCS_LUHMES_cell_viability: Viability Assessment in the University of Konstanz (UKN) Leist Lab Neurite Outgrowth Assay in human LUHMES cells (UKN4) (AID 2284232; active means hit-call score of the fitted dose curve at least 0.9, where 1 is the maximum; inactive means score below 0.9). In a few lines:
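Day-2 differentiated LUHMES, 30000 cells/well, dosed ~30 min–2 h post-seeding; 24 h treatment incl. staining; Hoechst H-33342 + calcein-AM at 23.5 h; HCS imaging; DMSO-normalized, bidirectional fit.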

A short description of experiment [14]: UKN2_HCS_IMR90_cell_viability: Viability Assessment in the University of Konstanz (UKN) Leist Lab Neural Crest Cell Migration Assay in human induced IMR90 Pluripotent Stem Cells (UKN2) (AID 2284233; active means hit-call score of the fitted dose curve at least 0.9, where 1 is the maximum; inactive means score below 0.9;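 further: cells exposed to compound for 24 h after a 24 h migration phase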). In a few lines: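 Viability read as calcein-AM fluorescence by high-content imaging, Hoechst co-stain, 30 min. Human iPSC (IMR90) neural crest cells had migrated 24 h into stopper-defined gaps before 24 h chemical exposure. Fitted bidirectionally relative to DMSO.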

SMILES strings stand for the structures. Inconclusive results are not listed. Activity calls are given as the source filed them. How the source made its calls, unless noted: active means hit-call score of the fitted dose curve at least 0.9, where 1 is the maximum; inconclusive means response in the unintended direction; inactive means score below 0.9.

Sequence of Cellular tumor antigen p53 (Homo sapiens) (P04637 whole entry, looked up): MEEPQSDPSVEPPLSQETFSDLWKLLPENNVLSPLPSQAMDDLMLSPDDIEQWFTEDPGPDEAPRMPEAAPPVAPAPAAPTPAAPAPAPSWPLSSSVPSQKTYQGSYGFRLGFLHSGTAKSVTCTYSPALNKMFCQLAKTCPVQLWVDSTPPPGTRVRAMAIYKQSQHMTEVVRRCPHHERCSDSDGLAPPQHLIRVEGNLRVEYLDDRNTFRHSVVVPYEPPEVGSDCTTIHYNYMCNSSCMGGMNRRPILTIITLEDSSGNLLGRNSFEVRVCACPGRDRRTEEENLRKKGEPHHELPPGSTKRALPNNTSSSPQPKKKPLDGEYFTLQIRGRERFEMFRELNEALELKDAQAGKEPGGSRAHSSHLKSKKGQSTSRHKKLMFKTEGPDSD

For the molecule `CC(C)(C)C(=O)Cl`, the result in [1], in experiment [2], in [3], in experiment [4] and in [5] was inactive.
Regarding `CS(=O)(=O)Cl`, the outcome in experiment [1], in experiment [6], in experiment [4] and in experiment [5] was inactive.
On to `c1cncc([C@@H]2CCCCN2)c1`, for which the outcome in [7] and in [8] was inactive.
In the case of `C=CC(=C)C`, the result in [1] and in experiment [4] was inactive.
For `O=C1C=C2C=C[C@@H]3C[C@@]2(O1)[C@H]1CCCCN31`, the outcome in experiment [7], in [8], in [2], in experiment [6], in [3] and in experiment [4] was inactive.
Take `CN(C)CCCCCCN(C)C`: the outcome in experiment [1], in experiment [4] and in [5] was inactive.
Consider `CC1CN1` (stereo not given), for which the outcome in experiment [7], in experiment [8], in experiment [2] and in [6] was inactive.
Take `CN1CC[C@]23c4c5ccc(O)c4O[C@H]2[C@@H](O)CC[C@H]3[C@H]1C5`: the call in experiment [1], in experiment [6] and in experiment [3] was inactive.
Turning to `Cc1cccc(N)c1C`, the molecule was called inactive in experiment [1], in experiment [6], in experiment [3], in [4] and in experiment [5].
As to `CNC(C)(C)Cc1ccccc1`, the call in [1], in experiment [3] and in [4] was inactive.
With `CC(=O)[C@H]1CC[C@H]2[C@@H]3CC[C@H]4C[C@H](O)CC[C@]4(C)[C@H]3C(=O)C[C@]12C`, the molecule was classed as inactive in experiment [1] and in experiment [6].
Take `C=C1CC[C@@]2(O)[C@H]3Cc4ccc(O)c5c4[C@@]2(CCN3CC2CC2)[C@H]1O5`: the molecule was called inactive in experiment [1], in experiment [2] and in experiment [5].
On to `ClC(Cl)=C(Cl)Cl`, for which the result in experiment [1], in experiment [6], in experiment [3], in experiment [4] and in experiment [5] was inactive.
With `O=[N+]([O-])c1ccccc1-c1ccccc1`, the molecule was classed as inactive in experiment [1], in [2], in experiment [3] and in experiment [4].
Regarding `CN1CC[C@]23c4c5ccc(O)c4O[C@H]2[C@@H](O)C=C[C@H]3[C@H]1C5`, the outcome in experiment [1], in experiment [4], in [9], in experiment [10], in experiment [11] and in experiment [12] was inactive. The call in [13] and in experiment [14] was inactive.
For the molecule `CC(C)NCC(O)c1ccccc1Cl` (stereo not given), the result in experiment [7], in experiment [8] and in experiment [2] was inactive.
With `CNC(C)CC1CCCCC1` (stereo not given), the outcome in experiment [7], in [8], in [2], in [6] and in experiment [3] was inactive.
For `CCCN(CCC)C(=O)Cc1c(-c2ccc(Cl)cc2)nc2ccc(Cl)cn12`, the molecule was called inactive in experiment [1], in experiment [6], in [4] and in experiment [5].
Take `CCCCCCCCP(=O)(O)O`: the call in experiment [1], in experiment [2] and in experiment [5] was inactive.
As a reminder, the AC50 is the concentration giving half of the maximal activity seen. As for `C[C@]12CC[C@H]3[C@@H](CC=C4C[C@@H](O)CC[C@@]43C)[C@@H]1CC[C@@H]2O`, the result in experiment [7], in experiment [2], in experiment [6], in experiment [3] and in experiment [4] was inactive. For the same molecule, in [8], the AC50 is 43.5 µM (active).

Source of the values: PubChem BioAssay (EPA / NIEHS).
